Assay results reported in PubChem BioAssay (Tox21).
Several values for one entry are separate records, joined by “and”; a condition that tells them apart may be missing. Equal entries are not always repeated. Inconclusive results are not listed. More than one record can exist for a structure, and the calls need not agree. Activity calls are given as the source filed them. Unless noted, the call rests on the fitted dose curve; in most records, active means well fitted curve in the direction sought with a large enough effect in the repeat runs; inconclusive means weak or mixed curves; inactive means no such curve, though single readings can be large; an effect the other way counts as inactive or inconclusive.

Assays:
[1] = qHTS assay to identify small molecule agonists of the NFkB signaling pathway - cell viability counter screen (AID 1159515; calls by dose curve; further: nearly all actives have a fitted effect of over 55% in size; further: potency means the concentration at half of the fitted maximal effect); details: NFkB-bla ME-180 viability, CellTiter-Glo luminescence, 5 h; series mostly up to 61 µM
How it was run: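 Plate 2,000 NFkB-bla ME-180 cells/well; incubate overnight. Add compounds, 5 hr at 37 C. Add FRET substrate, 1.5 hr RT. Add CellTiter-Glo, 30 min RT; read luminescence.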

[2] = qHTS assay to identify small molecule antagonists of the retinoid-related orphan receptor gamma (ROR-gamma) signaling pathway - cell viability counter screen (AID 1159520); details: Tet-on RORgamma CHO cells viability, ATP luminescence, 16 h; series mostly up to 92.4 µM; further: nearly all actives have a fitted effect of over 50% in size; further: potency means the concentration at half of the fitted maximal effect
How it was run: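 Tet-on ROR gamma CHO cells (1,000/well) were plated 4 hr, given compounds in DMSO for 2 hr at 37 C, then induced with 1 uM final doxycycline for 16 hr. Viability was read as ATP by CellTiter-Glo luminescence after 30 min.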

[3] = biological target: Nuclear receptor ROR-gamma (Homo sapiens) (UniProt P51449); experiment: qHTS assay to identify small molecule antagonists of the retinoid-related orphan receptor gamma (ROR-gamma) signaling pathway (AID 1159521; further: nearly all actives have a fitted effect of over 50% in size; further: potency means the concentration at half of the fitted maximal effect); details: Tet-on RORgamma CHO cells, RORE-luciferase, 16 h; series mostly up to 92.4 µM
How it was run: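 Inducible-expression reporter assay: doxycycline (1 uM final) switched on RORγ in CHO cells bearing a ROR response element-luciferase construct, with test compounds present from 2 h beforehand. Decreased luminescence after 16 h defined antagonist activity.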

[4] = qHTS assay to identify small molecule agonists of the AP-1 signaling pathway - cell viability counter screen (AID 1159525; calls by dose curve; further: nearly all actives have a fitted effect of over 55% in size; further: potency means the concentration at half of the fitted maximal effect); details: ME-180 AP-1-bla cells viability, ATP luminescence, 5 h; series mostly up to 76.8 µM
How it was run: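 Each titration point was normalised to DMSO and tetra n-octyl ammonium bromide controls. The read was Cell Titer Glo luminescence after 30 min at RT, following 5 h compound exposure of ME-180 AP-1-bla cells at 37 °C.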

[5] = qHTS assay to identify small molecule agonists of the AP-1 signaling pathway (AID 1159526; calls by dose curve); details: ME-180 (cervical carcinoma) AP-1-bla reporter, beta-lactamase FRET ratio, 5 h; series mostly up to 76.8 µM
[6] = biological target: Retinoic acid receptor RXR-alpha (Homo sapiens) (UniProt P19793); experiment: qHTS assay to identify small molecule agonists of the RXR signaling pathway (AID 1159527; calls by dose curve; further: nearly all actives have a fitted effect of over 35% in size); details: HEK293T RXRa-UAS-bla, beta-lactamase ratio, 16 h; series mostly up to 76.8 µM
How it was run: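 Compounds in DMSO were added to RXR-alpha-UAS-bla HEK 293T cells kept in 2% charcoal-stripped serum, and incubated 16 hr at 37 C with 5% CO2. Reporter signal came from a 2 hr B/G FRET substrate step.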

[7] = qHTS assay to identify small molecule antagonists of the vitamin D receptor (VDR) signaling pathway - cell viability counter screen (AID 743225); details: VDR-bla HEK293T viability, CellTiter-Glo luminescence, 16 h; series mostly up to 61 µM; further: nearly all actives have a fitted effect of over 50% in size; further: potency means the concentration at half of the fitted maximal effect
How it was run: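 Same-well multiplex: following 16 h treatment of HEK 293T cells carrying a UAS-driven beta-lactamase reporter with compound and agonist (3 nM final), and a 2 h FRET substrate step, CellTiter-Glo was added and luminescence read after 30 min.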

[8] = qHTS assay to identify small molecule agonists of the RXR signaling pathway - cell viability counter screen (AID 1159529); details: RXR-alpha-bla HEK293T viability, CellTiter-Glo, 16 h; series mostly up to 76.8 µM; further: nearly all actives have a fitted effect of over 50% in size; further: potency means the concentration at half of the fitted maximal effect
How it was run: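 Counter screen: CellTiter-Glo luminescence. Cells: RXR-alpha-UAS-bla HEK 293T. Medium: 2% charcoal-stripped FBS. Treatment: 16 h, 37 C. Reagent incubation: 30 min, RT.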

[9] = qHTS assay to identify small molecule agonists of the endoplasmic reticulum stress response signaling pathway - cell viability counter screen (AID 1159517; calls by dose curve; further: nearly all actives have a fitted effect of over 50% in size); details: ESRE-bla HeLa viability, CellTiter-Glo luminescence, 5 h; series mostly up to 61 µM
How it was run: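 Cytotoxicity of test compounds toward ESRE-bla HeLa cells was assessed after 5 hr exposure. The luminescent CellTiter-Glo signal was measured 30 min after reagent addition.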

[10] = qHTS assay to identify small molecule agonists of the endoplasmic reticulum stress response signaling pathway (AID 1159516; active means well fitted activation curve with a large enough effect in the signal ratio in the repeat runs, not every such curve was filed as active; the % refers to the signal ratio); details: ESRE-bla HeLa, ER stress beta-lactamase reporter, 5 h; series mostly up to 61 µM
How it was run: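 Beta-lactamase expression from the ER stress response element in HeLa reporter cells is quantified with the LiveBLAzer B/G FRET substrate, read at 405 nm excitation after 2 hr at room temperature, following 5 hr compound treatment at 37 C.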

Measured: Potency

Chain of Retinoic acid receptor RXR-alpha (Homo sapiens) (P19793 whole entry, looked up): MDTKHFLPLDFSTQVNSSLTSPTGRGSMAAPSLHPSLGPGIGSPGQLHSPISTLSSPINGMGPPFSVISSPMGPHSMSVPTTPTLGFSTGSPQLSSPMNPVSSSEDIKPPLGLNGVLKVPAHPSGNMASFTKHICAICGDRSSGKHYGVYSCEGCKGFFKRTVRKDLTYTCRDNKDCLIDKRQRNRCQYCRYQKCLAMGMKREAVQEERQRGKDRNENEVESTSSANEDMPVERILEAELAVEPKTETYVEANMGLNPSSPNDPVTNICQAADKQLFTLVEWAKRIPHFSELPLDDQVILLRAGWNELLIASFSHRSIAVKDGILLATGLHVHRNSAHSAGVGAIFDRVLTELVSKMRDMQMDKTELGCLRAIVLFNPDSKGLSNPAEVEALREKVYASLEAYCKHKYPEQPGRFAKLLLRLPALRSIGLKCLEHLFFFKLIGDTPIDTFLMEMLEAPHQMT

Fc1cccc(Cl)c1CCl
inactive: [1] | [2] | [3] | [4] | [5] | [6]

Clc1ccc(C(c2ccc(Cl)cc2)C(Cl)(Cl)Cl)cc1
active: [1] 55.3 µM | [3] 61.6 µM | [4] 34.9 µM and 38.9 µM | [8] 22 µM and 30.9 µM and 23.9 µM
inactive: [7]
61.6 µM (active) and inactive: [2]

Cc1c(Cl)c(=O)oc2cc(OP(=O)(OCCCl)OCCCl)ccc12
inactive: [7] | [1] | [2] | [3] | [4] | [5] | [6] | [8]

CC(C)C1CCC(Cc2ccc(Cl)cc2)C1(O)Cn1cncn1 (stereo unspecified)
active: [7] 48.5 µM | [1] 54.4 µM | [2] 60.5 µM | [3] 30.3 µM | [4] 48.5 µM | [8] 54.4 µM

CC(C)OC(=S)S
active: [3] 15.4 µM
inactive: [7] | [1] | [9] | [4]

N#CC(Cl)Cl
inactive: [7] | [1] | [2] | [3] | [4] | [5] | [6] | [8]

C[C@@H]1O[C@@H](O[C@H]2C[C@@H](O)[C@]3(CO)[C@H]4[C@H](O)C[C@]5(C)[C@@H](C6=CC(=O)OC6)CC[C@]5(O)[C@@H]4CC[C@]3(O)C2)[C@H](O)[C@H](O)[C@H]1O
active: [7] 16.5 nM and 107 nM | [1] 0.0261 µM
inactive: [2] | [4] | [5]

CCc1nn(C)c(C(=O)NCc2ccc(C(C)(C)C)cc2)c1Cl
active: [7] 38.9 µM | [1] 54.9 µM | [2] 21.7 µM | [3] 0.545 µM | [4] 54.9 µM | [8] 43.6 µM

CCOCn1c(-c2ccc(Cl)cc2)c(C#N)c(Br)c1C(F)(F)F
active: [7] 4.9 µM | [2] 9.69 µM | [3] 0.686 µM | [8] 19.5 µM
inactive: [1] | [4]

BrC(Br)C(Br)(Br)Br
inactive: [1] | [9] | [4] | [5]

CCCCCCCCCCCCCN1CC(C)OC(C)C1 (stereo unspecified)
inactive: [7] | [1] | [2] | [3] | [4] | [5] | [8]

Oc1c(Br)c(Br)c(Br)c(Br)c1Br
inactive: [1] | [2] | [4]
active: [3] 24.5 µM

CC1(c2ccc(Oc3ccccc3)cc2)OC(=O)N(Nc2ccccc2)C1=O (stereo unspecified)
active: [7] 39.1 µM | [2] 54.8 µM | [3] 6.15 µM
inactive: [1] | [4]

Cc1cc(N=Nc2ccccc2C)ccc1N
active: [8] 54.9 µM and 43.6 µM
inactive: [7] | [1] | [9] | [3]

COP(=O)(OC)SCn1c(=O)oc2cc(Cl)cnc21
inactive: [1] | [2] | [3] | [4] | [8]

O=c1c(C2CC(c3ccc(-c4ccc(Br)cc4)cc3)Cc3ccccc32)c(O)sc2ccccc12 (stereo unspecified)
active: [3] 2.66 µM
inactive: [1] | [2] | [5] | [8]

CC(C)OC(=O)C(O)(c1ccc(Cl)cc1)c1ccc(Cl)cc1
active: [1] 49 µM | [2] 68.6 µM | [3] 54.5 µM | [4] 34.7 µM | [8] 38.9 µM

CCOC(=O)OC1=C(c2cc(C)ccc2C)C(=O)NC12CCC(OC)CC2 (stereo unspecified)
inactive: [7] | [1] | [2] | [3] | [4] | [5]

CC(C)CC(C)Nc1ccc(Nc2ccccc2)cc1 (stereo unspecified)
active: [7] 48.2 µM | [1] 54 µM | [2] 67.4 µM | [3] 47.7 µM | [8] 54 µM

CCOP(=O)(NC(C)C)Oc1ccc(SC)c(C)c1 (stereo unspecified)
inactive: [1] | [2] | [8]
active: [3] 9.69 µM

O=[N+]([O-])O.O=[N+]([O-])O.[Cd]
inactive: [1] | [9] | [4]
active: [7] 19.5 µM | [8] 43.6 µM

CN(C)c1ccc(N=Nc2ccccc2)cc1
inactive: [7] | [1] | [2] | [3] | [4] | [5]

C1CCC2CCCCC2C1 (stereo unspecified)
inactive: [7] | [10] | [9] | [2] | [3] | [5] | [6] | [8]

CC(c1ccc(O)cc1)c1ccc(O)cc1
inactive: [7] | [10] | [9] | [2] | [4] | [5] | [6] | [8]
inactive and 61.1 µM (active): [3]

[Cl][Sb]([Cl])[Cl]
inactive: [7] | [10] | [9] | [4] | [8]
active: [2] 48.6 µM | [3] 5.45 µM
